# Reference: ChEMBL document CHEMBL3988442, “University of Dundee, Small-Polar-MMV Screening Library” (2021)
# About 13,000 (27%) of roughly 48,000 compounds showed an effect of 50% or more. This is one part of the list.
# System: Wolbachia pipientis
# Assay: Anti-Wolbachia Cell-Based Screen
# Type: functional
# Parameters: scale not given: in the data most compounds retested in dose-response had high values
# Settings: 5 µM
row,SMILES,Percent Effect [%]
1,O=C(OCCF)c1cccc(C(=O)N2CCCC2)n1,7.504
2,CCc1ccccc1CN1CCN(Cc2ncc[nH]2)[C@H]2CS(=O)(=O)C[C@H]21,21.76
3,CCc1cnc(N)nc1NCCc1ccc(OC)cc1OC,-3.798
4,CN(Cc1n[nH]c2c1CCCC2)C(=O)c1cccc(CCC(C)(C)O)c1,-30.85
5,O=C(CCCOc1ccc(F)cc1F)N1CCCC1Cn1cccn1 (configuration not stated),4.503
6,COc1cc(C(=O)N(Cc2cnn(C)c2)C(C)C)ccc1OCC(N)=O,4.705
7,CC1c2ncc(COc3cccnc3)n2CCN1Cc1ccco1 (configuration not stated),103.4
8,O=C(O)c1cncc(Cc2ccc(F)cc2)c1,214.7
9,Cn1nnnc1SCCNC(=O)C1CCN(C(=O)C2CC2)CC1,0.3316
10,COCCN(Cc1ccc(C)cc1)Cc1c[nH]cn1,-2.598
11,CC(=O)N1CCOC2(CCCN(Cc3ccc(N(C)C)cc3)C2)C1 (configuration not stated),-2.682
12,O=C(O)C(F)(F)F.c1csc(CN2C[C@H](OCC3CC3)[C@H]3COC[C@H]32)n1,114.6
13,CC(NCc1ccncc1)c1ccc(N2CCN(C)CC2)c(F)c1.Cl (configuration not stated),1.312
14,O=C(NCC1CC1)C1CN(C(=O)c2ccncc2)CC12CCOCC2 (configuration not stated),-0.9426
15,O=C(c1cccnc1N1CCN(Cc2ccoc2)CC1)N1CCCCC1,11.57
16,CCN1CC(C(=O)NCCOc2ccc3c(c2)OCO3)CC1=O (configuration not stated),101.2
17,CCOC(=O)C1CCCN(c2ccc(-c3nc(C)no3)cn2)C1 (configuration not stated),-3.256
18,CN(C)c1ncccc1CNC(=O)N1CCCC1CN1CCCCC1 (configuration not stated),7.687
19,COc1ccc(NC(=O)c2ccc[nH]2)c(N2CCN(C(C)=O)CC2)n1,6.635
20,CN(Cc1ccc(Br)s1)Cn1nc(-c2ccccc2)oc1=O,38.33
21,c1cnc(N2CCC(NCc3cnc(C4CCC4)s3)CC2)nc1,3.36
22,Cc1ccccc1CNC(=O)CN1CCN(Cc2nccn2C)CC1,7.197
23,Cc1ccc(-c2cn[nH]c2C2CCCN(c3ncccn3)C2)cc1 (configuration not stated),-14.2
24,COCCN(C)C(=O)c1nc2c(s1)CCCN2S(C)(=O)=O,-10.12
25,CN(Cc1ccc2c(c1)OCCO2)C(=O)Cn1ccccc1=O,-2.106
26,Cl.Cn1ccnc1CNC(=O)c1ccnc(C2CCNCC2)c1,112.8

row,SMILES,Percent Effect [%]
1,COc1ccc(CC2(C(=O)O)CCN(c3nc(C)ncc3C)CC2)cc1,-10.05
2,COc1ncccc1CNC(=O)NC1CCOc2ccccc21 (configuration not stated),3.95
3,O=C1N(c2ccccc2)Cc2nc(=O)[nH]n21,8.633
4,Cc1ccc(C(=O)N2CC(C(N)=O)O[C@H](C)C2)c(C)c1 (some centres not stated),-8.345
5,OC(CN(Cc1ccccc1)Cc1ccon1)c1cccs1 (configuration not stated),-5.25
6,O=C(O)C(F)(F)F.c1cnc(N2CC3(CCN(CC4CCOC4)CC3)c3ccccc32)nc1 (configuration not stated),-15.18
7,COc1ccc(-n2ccc(C(=O)N(CCN(C)C)C(C)C)n2)cc1,158.8
8,O=C(c1cccnc1SCc1ccccc1)N1CCOCC1,174.3
9,O=C(NC1CCC(N2C(=O)CCC2=O)CC1)c1c[nH]c2ccccc12 (configuration not stated),-1.536
10,O=S(=O)(NCCC(O)c1cccs1)c1ccccc1Cl (configuration not stated),10.54
11,CC(C)(C)c1ncc(CNCC2CCCn3ccnc32)s1 (configuration not stated),-12.55
12,Cc1ccc(C(=O)N2CCN(CC(O)c3ccc(F)cc3)CC2)s1 (configuration not stated),-1.791
13,CCc1cc(C(=O)N2CCc3c(ncn3CCc3ccccc3)C2)[nH]n1,0.9556
14,COc1cccc(CN2CCCCCC2c2sccc2C)c1O (configuration not stated),115
15,CCOc1ccc(C(=O)N(CCOC)Cc2c(C)nn(CC)c2C)o1,-1.11
16,O=C(Cc1ccc2c(c1)OCC2)Nc1nc(C(F)(F)F)n[nH]1,131.9
17,CN(CCc1ccncc1)C(=O)C1CSCN1C(=O)C(C)(C)C (configuration not stated),-12.64
18,CS(=O)(=O)c1cccc(C(=O)NCC2(c3ccccc3)CC2)c1,-5.384
19,O=C(c1ccc(OCC2CC2)cc1)N1CCOCC1c1ncon1 (configuration not stated),-1.778
20,CC(C)c1noc(CN(Cc2cccs2)C2CC2)n1,16.09
21,O=C(Cc1ccc(F)cc1)NCCNCc1cccc(O)c1,75.28
22,O=C(CN1C(=O)c2ccccc2CS1(=O)=O)c1ccccc1,-5.153
23,COCCN1CCC2(CC1)CC(N1CCOCC1)c1cc(C)ccc12.O=C(O)C(F)(F)F.O=C(O)C(F)(F)F (configuration not stated),-13.01
24,Cc1cccc(-c2noc(CN3CCc4c(ncn4C4CC4)C3)n2)c1,-0.5665
25,CNC(=O)[C@H]1C[C@@H]2CN(S(=O)(=O)c3ccc(F)cc3)C[C@@H]2N1C.O=C(O)C(F)(F)F,-8.738
26,CCC1(CO)CCCN(C(=O)c2cc(COc3ccccc3F)[nH]n2)C1 (configuration not stated),110.4
